Values without a mark were called inactive. How the calls were made is not given here.

The labels stand for the following.
B1: design_619_5728adc2-0aea-404f-92dd-a4575c53f550_1864_dldesign_0_cycle1_af2pred (protein)
chain: MEEEKEKKEKEKLKKAKELLKKAKEMAENVAEYSVGEILRVATEAIRLATEAAKGKLKEEGKKVADEARKVAAEAARRALALQ
B2: design_619_5728adc2-0aea-404f-92dd-a4575c53f550_740_dldesign_0_cycle1_af2pred (protein)
chain: GAAEEARRLVEEVEAALKEAEAAAAADAAEGLRAAGELAVLAAEAAARALRLGDEEAFRRISAAIARATALAQQLAA
B3: design_619_5728adc2-0aea-404f-92dd-a4575c53f550_1370_dldesign_0_cycle1_af2pred (protein)
chain: AAAAVAANRAAAAATAETYKAKGKAAAADPAAALAYYNAAGLYAGLAKGDPEAEFAKYKAEADALIAAAKA
B4: design_619_5728adc2-0aea-404f-92dd-a4575c53f550_577_dldesign_0_cycle1_af2pred (protein)
chain: AESIAREAVAQIAALAAAGVADPAAKGEQATAILQTAAAAQKAIRAAGGPESLLNAVQAAAGAAIAALVA
B5: design_619_5728adc2-0aea-404f-92dd-a4575c53f550_1779_dldesign_0_cycle1_af2pred (protein)
chain: SAATEIATRTAQAAIRAGEEALERAREALEGETGREEVEREVARIEAQAETLELLAEGSPEIAPTANAKAEEFRREAERLREEAE
B6: design_619_5728adc2-0aea-404f-92dd-a4575c53f550_1820_dldesign_0_cycle1_af2pred (protein)
chain: AEAAKRAAAEAAVKKAAELAAKADPALAKRILDAKTIAEGISAAFTAAAQLIQKDPELAAEIVKEAEKAA
B7: design_619_5728adc2-0aea-404f-92dd-a4575c53f550_1264_dldesign_0_cycle1_af2pred (protein)
chain: GEEAAKKAEKAVEALKQGAKEAAKGTPELAANTAKSYITMAKSIAKGAKRADGGEAAKKVEKKAKEAIAEAKKLAKAAA
B8: design_619_5728adc2-0aea-404f-92dd-a4575c53f550_930_dldesign_0_cycle1_af2pred (protein)
chain: GEVKEQAEKELKKLEEAAKKTEEEAKKAAKAGATVAAAQIKATVKAALKNAKELFEKDPEQGLQAAKAALQVAETLLESAKGLIKAA
B9: design_619_5728adc2-0aea-404f-92dd-a4575c53f550_1766_dldesign_0_cycle1_af2pred (protein)
chain: ADPAALAAIQEQRDKALKEIEEAAKEAKETTEEEARKKIVDAAHTATAQLAQIGVAHPAVAAEAGQAISEILDAGKRALEEAKKNA
B10: design_619_5728adc2-0aea-404f-92dd-a4575c53f550_253_dldesign_0_cycle1_af2pred (protein)
chain: AAAAAEAAVAAAMAQINALVAEANRLLIEAQKTGNVELAKKAYELAEKAAAVGKATPALAKMAEALSKVVKEMAKATIKQAEAQA
B11: design_619_5728adc2-0aea-404f-92dd-a4575c53f550_1162_dldesign_0_cycle1_af2pred (protein)
chain: SPVEQYAKAQADMLKEAAGVDDATAQAFADYIVANPALATQAGAMTVAIVRAADAARAAAAAAAAAAAAAAAA
B12: design_619_5728adc2-0aea-404f-92dd-a4575c53f550_302_dldesign_0_cycle1_af2pred (protein)
chain: EREEVLREAIELLEKTAEAAKALGTPAGEILAASARALARLLREQRDEISLEGAKGYLELAKQLAAGVEAA
B13: design_619_5728adc2-0aea-404f-92dd-a4575c53f550_396_dldesign_0_cycle1_af2pred (protein)
chain: DEAKKQAEKHYKLAKEHLEKAIASKDEKEAKAHVSRARLNALAAASLDPSVAPEMLAMLKATAEALKDHPEAKAEAEEAAKLVAQLA
B14: design_619_5728adc2-0aea-404f-92dd-a4575c53f550_927_dldesign_0_cycle1_af2pred (protein)
chain: AAALDSARGEAAVTAAKLYGLAYKLDPELGAQAAAALAAILRDKATAVEGAKAAAAVAEKLKEKDPENAGELEKKLKELAEKLKAA
B15: design_619_5728adc2-0aea-404f-92dd-a4575c53f550_440_dldesign_0_cycle1_af2pred (protein)
chain: VTPEASKIAANSALALAKNILENVGVMSPEEAAGAVQVVVDLVKNSLPSEKEKHVEIAEVLKEAAKKNPANAAVLEAGAKAIEEIL
B16: design_619_5728adc2-0aea-404f-92dd-a4575c53f550_1353_dldesign_0_cycle1_af2pred (protein)
chain: GETGEAKREGARVAARLGAAAVQLAAVDPEVAKKAQAAVGEVLEAMEAAAKDPSKVEEVKKAREKAEKALKEAEKTLA
B17: design_619_5728adc2-0aea-404f-92dd-a4575c53f550_1536_dldesign_0_cycle1_af2pred (protein)
chain: SAALEEARREFEAAVELLAEHPDLAAKVREGFELGVTDIGAGLALLTEARREALELGLEAAAREIRAGMAALLRAHL
B18: design_619_5728adc2-0aea-404f-92dd-a4575c53f550_447_dldesign_0_cycle1_af2pred (protein)
chain: EELVKKAKEETTKLLEKAKEEAPGLGTLALNSFNNGFKEGVKEAYERLKKLYEWVTANATTPEQKKVAELIKKAYEVAKKAAEA
B19: design_619_5728adc2-0aea-404f-92dd-a4575c53f550_1117_dldesign_0_cycle1_af2pred (protein)
chain: SAAAAAAAGALAVEEAKRFAEEQLAYGKAEDPGVGMQAIATYANRKAVEYASDPATASAIVSIGVEAMEELARWRREREA
B20: design_619_5728adc2-0aea-404f-92dd-a4575c53f550_1575_dldesign_0_cycle1_af2pred (protein)
chain: AAWQALEIAKKAGLALAKSAAAMPNPEDAKKAAETAKDMVTATAQAVIDAGGDKEKAKALVEEVKKAAEAGVKAAKA
B21: design_619_5728adc2-0aea-404f-92dd-a4575c53f550_1938_dldesign_0_cycle1_af2pred (protein)
chain: AKEEAKKLLEKTKKEAEKAVKEAEAGTPTTAAEQAVKVLEFGKEAVEKARELGDEETAEQIAQVTNEAVAKITKAAIAKAK
B22: design_619_5728adc2-0aea-404f-92dd-a4575c53f550_1042_dldesign_0_cycle1_af2pred (protein)
chain: DAKEHAERALELAKEAAESGSVALASRAMQELALAINADPALGAEAAKEAAKIFAKNPELAGFGEAAVAIAA
B23: design_619_5728adc2-0aea-404f-92dd-a4575c53f550_1087_dldesign_0_cycle1_af2pred (protein)
chain: GPEVAERVARSARGIAEVLRGLADSIRAAGGSPAAEERVRAAAEEAERLAREAEEAAGDAEVARRLAEEANRLLQEATAVAMADLQAV
B24: design_619_5728adc2-0aea-404f-92dd-a4575c53f550_437_dldesign_0_cycle1_af2pred (protein)
chain: AAAEEAALAKAKKEAAEAAVKAVEYAARAGDPALAAKATRLLHEAQLTTDLEEAKKYLEEIKKLLKEAKERAE
B25: design_619_5728adc2-0aea-404f-92dd-a4575c53f550_1867_dldesign_0_cycle1_af2pred (protein)
chain: AAEKAALLAAAEATLARAQEVLAQAKKYPEVQPLAAAALGYALAAQGAVLVDPATGKAFLAKAQALLAEAEAQIKALEA
B26: design_619_5728adc2-0aea-404f-92dd-a4575c53f550_1269_dldesign_0_cycle1_af2pred (protein)
chain: AKEEAKEKAKKLVEEAKKLAEAAIADPSQYPAQAAKMTKLAEEAAKLGKELDPEIFGEAAQEILRLLIQAAQAVN
B27: design_619_5728adc2-0aea-404f-92dd-a4575c53f550_605_dldesign_0_cycle1_af2pred (protein)
chain: GQVAVNAAKGVAKTAISYAERLAKVEGEEGKKFLEEVKKETTKLVEEAKKSTPEKAQQLLAELVDLMKEVAERAAAAEAAAAAAAA
B28: design_619_5728adc2-0aea-404f-92dd-a4575c53f550_1681_dldesign_0_cycle1_af2pred (protein)
chain: AEKAKQAAELAEVLAATAEQAPQLTPAQIAAVANTVAIGLKGLGEAKEAAELAEKAAEAAKRDKEEAVKLLREAAEALKKLAA
B29: design_619_5728adc2-0aea-404f-92dd-a4575c53f550_1124_dldesign_0_cycle1_af2pred (protein)
chain: ELEELRKEAEAKAAEARALAAEGAKYDPTAAALFNAALRFFEIAIRLAEEGGDPEEARAALDAGTTLLAAGRAVLAAAAAAAA
B30: design_619_5728adc2-0aea-404f-92dd-a4575c53f550_1912_dldesign_0_cycle1_af2pred (protein)
chain: AAQQQAQVAAAATQAVADQTIKVAEELGKYDPELAKKYKEEATKIKKQAQEAAKQGQQGLQQVNQLLSQALELLGEAAKKLREAK
B31: design_619_5728adc2-0aea-404f-92dd-a4575c53f550_548_dldesign_0_cycle1_af2pred (protein)
chain: AALRHRTMAALFGRAVTLTGEAGRQAALNAAQMAAVLDPAAGAEFAAAIAEAAKATGDAGVHAVAAEFAAKEAAAAAAAAA
B32: design_619_5728adc2-0aea-404f-92dd-a4575c53f550_1976_dldesign_0_cycle1_af2pred (protein)
chain: SPALLAARKAITETAAATINALTDPAAANLVGRAMIQGLQLAQQGEAAGAHAAAAVAALALVEAAAAAARALDAAAA
B33: design_619_5728adc2-0aea-404f-92dd-a4575c53f550_1666_dldesign_0_cycle1_af2pred (protein)
chain: SEADAAALDELARLAGEVTGKPEEALALAEIAKQDPLALATLAAMARQARAASPEEAAQLARNAFQIMKALA
B34: design_619_5728adc2-0aea-404f-92dd-a4575c53f550_649_dldesign_0_cycle1_af2pred (protein)
chain: GEELAKEVEKKAKEVLEKVKEKAKEIAAKGTPEQAREAKGLVARARAYAIAAVGAARTIPELAKRYLELAKKEAERL
B35: design_619_5728adc2-0aea-404f-92dd-a4575c53f550_1668_dldesign_0_cycle1_af2pred (protein)
chain: ARAVVEAAANELAAETLRAGWQAGETGDAIAARIRAILEAGREVAEELAARNPAVTLEEARAAVRERAERLLAEAAA
B36: design_619_5728adc2-0aea-404f-92dd-a4575c53f550_766_dldesign_0_cycle1_af2pred (protein)
chain: MLGAEWARQQARRTAERAAELLAADPAAGAAAFARARTIVELAKGIDPEVGKAAQAEVEAIEAQAKAAAAAA
B37: design_619_5728adc2-0aea-404f-92dd-a4575c53f550_1814_dldesign_0_cycle1_af2pred (protein)
chain: DEELRKEVLEKIKELEAKAKEAAADPATQGLAVFLKNTAATARRELEKDAELGLAVVEAGEEGLAYLQAS
B38: design_619_5728adc2-0aea-404f-92dd-a4575c53f550_521_dldesign_0_cycle1_af2pred (protein)
chain: GEEEELKKKQQEVAERAKEAAELAKEAAKLSGQTEVANAVEAAAKQAAAAAEADPSAVESQLKFVEQLLEIALAALAAAKAAAAAA

CD276, Q5ZPR3, sequence (Q5ZPR3 whole entry): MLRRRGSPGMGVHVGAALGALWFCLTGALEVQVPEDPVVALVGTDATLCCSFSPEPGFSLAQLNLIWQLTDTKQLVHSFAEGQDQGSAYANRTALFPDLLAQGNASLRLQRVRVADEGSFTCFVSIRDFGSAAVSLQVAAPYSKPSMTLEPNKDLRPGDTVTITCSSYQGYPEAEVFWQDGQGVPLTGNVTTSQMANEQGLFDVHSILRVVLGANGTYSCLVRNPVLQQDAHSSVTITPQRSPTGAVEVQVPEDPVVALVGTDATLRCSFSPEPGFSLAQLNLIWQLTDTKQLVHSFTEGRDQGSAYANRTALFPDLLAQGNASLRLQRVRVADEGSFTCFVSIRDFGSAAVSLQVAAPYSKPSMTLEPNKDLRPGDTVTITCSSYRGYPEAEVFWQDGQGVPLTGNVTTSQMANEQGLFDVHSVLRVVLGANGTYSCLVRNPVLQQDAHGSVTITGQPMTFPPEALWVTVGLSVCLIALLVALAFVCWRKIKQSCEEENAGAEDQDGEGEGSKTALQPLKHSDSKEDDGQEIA

This test concerns the target CD276, Q5ZPR3.
In the case of B1, the “binding in a display sort” value was “not found”.

As for B2, the “binding in a display sort” value is “not found”. In the case of B3, the “binding in a display sort” value was “not found”. The entry for B4 is “not found”. B5: the “binding in a display sort” value is “not found”. For the molecule B6, the “binding in a display sort” value was “not found”.

B7: the “binding in a display sort” value is “not found”. Consider B8, for which the “binding in a display sort” value is “not found”. The entry for B9 is “not found”.

B10: the “binding in a display sort” value was “not found”. In the case of B11, the “binding in a display sort” value was “not found”. With B12, the “binding in a display sort” value is “not found”.

Take B13: the “binding in a display sort” value is “not found”. The entry for B14 is “not found”; for B15 it is “not found”; for B16 it is “not found”.

Take B17: the “binding in a display sort” value was “not found”. As for B18, the “binding in a display sort” value is “not found”. With B19, the “binding in a display sort” value was “not found”. Turning to B20, the “binding in a display sort” value is “not found”. As for B21, the “binding in a display sort” value was “not found”. Take B22: the “binding in a display sort” value is “not found”.

Consider B23, for which the “binding in a display sort” value was “not found”. B24: the “binding in a display sort” value was “not found”. For B25, the “binding in a display sort” value is “not found”.

Turning to B26, the “binding in a display sort” value is “not found”. As to B27, the “binding in a display sort” value is “not found”.

In the case of B28, the “binding in a display sort” value was “not found”. On to B29, for which the “binding in a display sort” value was “not found”.

Take B30: the “binding in a display sort” value is “not found”. With B31, the “binding in a display sort” value is “not found”. Turning to B32, the “binding in a display sort” value was “not found”. For the molecule B33, the “binding in a display sort” value is “not found”. As to B34, the “binding in a display sort” value is “not found”.

Take B35: the “binding in a display sort” value is “not found”. As for B36, the “binding in a display sort” value is “binds (active)”. The entry for B37 is “not found”. The entry for B38 is “not found”.

The record behind these values is article PMC13494018.
